Compound activity from PubChem BioAssay.
A selection: hits, their analogues and other compounds. The true share with any hit is near 2.6%.
SIAE primary = blocks human sialic acid acetylesterase. hit rate 0.69% among 370,000. Q9HAT2. SIAE FP-Rh probe binding, fluorescence polarization. inhibition, % at 9.66 µM;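 active = inhibition above a cutoff: mean of compounds within the control limits plus 3 SD of those, cut at about 17% in these data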;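 also: 0% = plate median of compound wells and 100% = probe without SIAE protein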
Fam108B inh = counter-screen for RBBP9 inhibitors: inhibitors of mouse Fam108B. recombinant Fam108B, FP-Rh probe fluorescence polarization. inhibition, % at 9.51 µM. hit rate 0.33% among 300,000;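 active = inhibition above the screen mean inhibition plus 3 SD, computed separately per campaign, cut at about 18% in these data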;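 also: inhibitors lower polarization as less probe binds the enzyme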
PAD4 FP inh = blocks human protein arginine deiminase 4; hit rate 0.41% among 330,000; recombinant PAD4, RCA probe fluorescence polarization; inhibition, % at 6.36 µM; Q9UM07; AID 485272;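 active = percent inhibition above a cutoff equal to the mean of all tested compounds plus 3 SD, cut at about 15% in these data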;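 also: 0% = PAD4 with RCA probe and DMSO and 100% = probe without PAD4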
PRMT1 inh = PRMT1 (human) inhibition, primary screen; recombinant PRMT1, activity-based probe fluorescence polarization; inhibition, % at 2.79 µM; hit rate 1.3% among 370,000;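 active = inhibition above about 21% made by adding two undisclosed values, limit read from the data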
Target sequence (Q99873 whole entry, looked up): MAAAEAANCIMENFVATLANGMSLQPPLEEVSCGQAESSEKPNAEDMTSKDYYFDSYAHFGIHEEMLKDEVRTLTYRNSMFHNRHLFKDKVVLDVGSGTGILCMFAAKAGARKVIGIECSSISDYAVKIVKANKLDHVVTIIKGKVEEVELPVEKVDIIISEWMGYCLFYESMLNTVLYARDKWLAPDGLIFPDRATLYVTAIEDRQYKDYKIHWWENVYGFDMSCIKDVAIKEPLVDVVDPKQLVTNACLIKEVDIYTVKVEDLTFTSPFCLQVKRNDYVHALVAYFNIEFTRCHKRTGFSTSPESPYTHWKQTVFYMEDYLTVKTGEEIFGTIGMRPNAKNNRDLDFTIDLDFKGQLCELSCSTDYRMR
PME-1 inh = PME-1 (human) inhibition; inhibition, % at 5.9 µM; Q9Y570; AID 2130; hit rate 0.53% among 320,000; recombinant PME-1, FP-Rh probe fluorescence polarization;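 active = inhibition above the campaign mean of all compounds plus 3 SD, cut at about 26% in these data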;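 also: competitive labeling of PME-1 active site by serine hydrolase directed probe; 0% = PME-1 with DMSO and 100% = wells lacking PME-1 enzyme; inhibitors block probe labeling so polarization falls and inhibition rises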
Target sequence (Q9Y570 whole entry, looked up): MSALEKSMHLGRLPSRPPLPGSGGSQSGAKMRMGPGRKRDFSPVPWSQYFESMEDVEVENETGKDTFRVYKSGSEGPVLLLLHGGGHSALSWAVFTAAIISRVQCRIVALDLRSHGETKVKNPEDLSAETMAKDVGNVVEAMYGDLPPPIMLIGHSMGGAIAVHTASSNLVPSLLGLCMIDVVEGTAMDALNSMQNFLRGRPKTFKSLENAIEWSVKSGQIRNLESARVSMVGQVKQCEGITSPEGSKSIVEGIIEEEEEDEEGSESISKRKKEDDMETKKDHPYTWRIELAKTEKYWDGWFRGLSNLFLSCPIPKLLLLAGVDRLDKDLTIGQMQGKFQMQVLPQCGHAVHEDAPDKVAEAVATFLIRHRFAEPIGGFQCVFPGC
TCR-CD3 inh = human TCR-CD3 binding inhibition; inhibition, % at 9.4 µM; hit rate 0.37% among 360,000; TAMRA-labeled TCR probe fluorescence, biochemical; AID 651800; in the data active = inhibition above about 19%;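 also: recombinant mutant TCR 2C K166C tagged with TAMRA read by polarization; 0% = receptor in buffer alone and 100% = receptor with positive control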
SIAE inh conf = human SIAE inhibition, confirmation. hit rate 13% among 2,300. SIAE FP-Rh activity-based probe, fluorescence polarization. inhibition, % at 9.66 µM. shares compounds with SIAE primary;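 active = mean inhibition of the replicates above the hit cutoff set in the primary screen, cut at about 17% in these data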;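 also: 0% = SIAE with DMSO and probe and 100% = probe without SIAE; inhibitors lower polarization as more probe stays unbound to SIAE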
* = called active by the depositor; . = no result shown.

SMILES | SIAE primary | Fam108B inh | PAD4 FP inh | PRMT1 inh | PME-1 inh | TCR-CD3 inh | SIAE inh conf
COc1cc(/C=C/c2ccc3c(Br)cc(Br)c(O)c3n2)ccc1O | 27.7* | 4.4 | 1.2 | -1.0 | 22.9 | -0.3 | -5.1
CCCc1c(O)nc(SC2CC(=O)N(c3cc(OC)ccc3OC)C2=O)[nH]c1=O (centres undefined) | 6.6 | -2.9 | 0.3 | 5.3 | -1.6 | 1.6 | .
CCCCCN1CCCCC(NC(=O)c2ccccc2C)C1=O (centres undefined) | 2.9 | . | . | 3.1 | . | . | .
CCc1csc(N2[C@H](CN(CCOC)S(=O)(=O)c3ccccc3[N+](=O)[O-])[C@H](c3ccccc3)[C@@H]2CO)n1 | 2.2 | . | . | 1.9 | . | . | .
Cc1[nH]cnc1/C=N\NC(=O)c1cccc(S(=O)(=O)N(C)C)c1 | 2.1 | . | . | 1.7 | . | . | .
Nc1ccc(N2CCN(c3ccc(F)cc3)CC2)cc1 | 3.6 | 7.5 | -3.1 | 1.1 | 0.0 | -1.0 | .
CC(C)CN1C(=O)C(=O)N(CC(=O)N(C)CC(=O)Nc2ccc(F)cc2)C1=O | 19.9* | . | 0.1 | -4.9 | 6.1 | -1.3 | 3.2
O=C1NC[C@@H](CCCCN2CCN(Cc3ccccc3)C(=O)C2=O)N(CCC2CCCCC2)C1=O | 18.3* | . | . | 0.5 | . | -14.8 | 5.1
COc1ccc(-c2csc3ncnc(N4CCN(S(=O)(=O)c5ccc(C)c(C)c5)CC4)c23)cc1 | 18.3* | -8.8 | -3.6 | -2.5 | 2.1 | -4.8 | -1.8
COc1cc(OC)c(OC)cc1/C=N/NC(=O)C[n+]1ccccc1 | 48.7* | 4.6 | -1.7 | -0.8 | -5.6 | 7.5 | -2.5
CCN1CCN(CCC(=O)Nc2cc(OC)ccc2OC)CC1 | 19.8* | 2.4 | 3.9 | 0.9 | -3.7 | -2.4 | 5.6
Cc1ccc(OCCn2c(CCNC(=O)c3ccc(F)cc3F)nc3ccccc32)cc1 | -4.9 | . | . | -0.6 | . | . | .
COc1ccccc1-n1c(=O)c2c3c(sc2n2c(=S)[nH]nc12)CCC3 | 17.6* | 6.6 | 2.3 | 3.9 | -2.1 | -1.5 | 4.1
O=C1C2CC=CCC2C(=O)N1c1ccc(NCCc2ccccc2F)c([N+](=O)[O-])c1 (centres undefined) | 17.1* | -1.7 | 1.9 | -3.8 | -1.3 | 6.5 | 1.9
O=C(NC(=S)NNC(=O)c1cccs1)c1ccco1 | 19.2* | -4.9 | 0.3 | -0.9 | 3.3 | 8.2 | 2.6
CC1CC(C)CN(C(=O)c2cccc(S(=O)(=O)N(C)c3ccccc3)c2)C1 (centres undefined) | 2.9 | . | . | -0.7 | . | 3.3 | .
COc1ccc(-c2n[nH]c(C)c2-c2cc(OC)ccc2O)cc1 | 14.7 | 1.7 | -2.6 | 8.1 | -3.5 | -1.2 | .
Oc1ccccc1Nc1nc(NCc2ccccc2)c2ccccc2n1 | 20.7* | 7.1 | -3.7 | -2.9 | 11.3 | 4.0 | 6.2
O=C(Cc1cccs1)OCC(=O)c1ccco1 | -0.8 | -0.4 | 4.2 | 2.1 | -3.9 | 1.5 | .
COCCn1c(C)cc(C2=NNC(=NC3CC3)SC2)c1C | 25.0* | 1.2 | 11.4 | 10.4 | 11.7 | -3.6 | 1.5
COC(=O)[C@]1(CNS(=O)(=O)c2ccc(F)cc2)CC(=O)N(C)[C@@H]1c1ccccc1 | -14.3 | . | . | 1.5 | . | . | .
O=C(N/N=C/c1ccc(N2CCOCC2)s1)c1ccc(O)cc1 | -0.9 | . | . | 0.1 | . | -1.9 | .
COc1cccc(NC(=O)CN(C)C(=O)C2=COCCO2)c1 | 17.9* | . | . | -1.0 | . | -8.7 | 4.3
COc1cccc(C(=O)OC(C)C(=O)Nc2ccc3c(c2)OCO3)c1 (centres undefined) | 19.3* | . | -6.3 | 3.1 | 5.0 | 4.2 | 0.7
COc1c(S(=O)(=O)N2CCN(C(=O)c3ccco3)CC2)ccc(Cl)c1Cl | 73.0* | 0.7 | -2.3 | -1.1 | -5.2 | 6.5 | 1.6
SMILES | SIAE primary | Fam108B inh | PAD4 FP inh | PRMT1 inh | PME-1 inh | TCR-CD3 inh | SIAE inh conf
COC(=O)[C@]12C[C@H](CC(=O)NCc3ccc(C)o3)C(=O)N(Cc3ccc4c(c3)OCO4)C1=C[C@H](C(C)C)O[C@@H]2C1CC1 | 1.6 | . | . | 3.0 | . | . | .
O=C(N/N=C/c1c[nH]c2ccccc12)c1cc(Cl)ccc1O | 17.5* | 3.4 | 5.3 | 2.2 | -5.1 | -0.4 | 4.1
O=C(NN=Cc1ccc(N2CCOCC2)s1)c1ccc([N+](=O)[O-])cc1 | 23.7* | . | -3.8 | 1.9 | . | 1.5 | 1.3
O=C(O)c1ccccc1O | -3.5 | -3.7 | -8.9 | 3.4 | -4.2 | 3.4 | .
CC(=O)Oc1ccc(-c2csnn2)cc1 | -3.9 | 6.5 | -5.1 | 2.4 | 0.1 | -7.0 | .
O=C(CN(Cc1ccc(Br)cc1)S(=O)(=O)c1ccccc1)NCC1CCCO1 (centres undefined) | 18.1* | 4.1 | -6.2 | -2.2 | 5.3 | -6.1 | 16.2
O=C(Nc1cc(Cl)ccc1N1CCOCC1)c1ccc(Br)o1 | 24.3* | -1.9 | -6.0 | 0.1 | 3.9 | -1.7 | 0.8
COCCNC(=O)c1nc2ccccc2s1 | 18.7* | -0.4 | -6.2 | -1.9 | -8.1 | -1.3 | -2.3
Cc1cc(C(=O)COc2cccc3cccnc23)c(C)n1C | 22.5* | 8.3 | -6.7 | 20.4 | 18.5 | 11.3 | 4.8
CCOC(=O)c1ccc(N2CSC3=C(C#N)C(c4ccc(OC)cc4OC)CC(=O)N3C2)cc1 (centres undefined) | 2.7 | 1.8 | 3.5 | 9.4 | 2.1 | -6.0 | .
Nc1ccc2nn(-c3ccccc3)nc2c1 | 19.3* | . | . | 7.8 | . | -3.8 | 6.1
Cc1[nH]c2ccccc2c1/C=N/Nc1nc(Nc2ccccc2)nc(N2CCOCC2)n1 | 31.8* | 11.6 | 2.7 | -0.9 | 38.8* | 7.3 | 16.7
CN(C)N1C(N)=C(C#N)C(c2ccccc2F)C2=C1CC(C)(C)CC2=O (centres undefined) | 24.8* | -1.8 | 0.3 | -1.4 | -1.8 | 2.1 | 2.8
Cc1[nH]n(-c2ncc(-c3ccccc3)s2)c(=O)c1C(c1ccc(Br)cc1)C(C#N)C#N (centres undefined) | 23.9* | 11.9 | 1.4 | 3.3 | 2.3 | 3.6 | 10.1
CCn1ncc(/C=N\NC(=O)c2ccc3c(c2)c(C)c(C)n3Cc2ccccc2)c1C | 37.8* | 0.3 | -3.4 | -1.4 | -1.2 | 7.4 | -8.1
Cc1ccc(-c2nnc3n2N=C(c2ccc4ccccc4c2)CS3)cc1 | -6.2 | . | . | -5.0 | . | . | .
Cc1ccc(C(=O)Nc2cccc(C(=O)N3CCOCC3)c2)cc1 | 26.3* | 4.3 | -2.2 | -1.1 | -0.7 | 9.8 | 3.8
CCOC(=O)N1CCN(C2=C(NS(=O)(=O)c3ccc(C)cc3)C(=O)c3ccccc3C2=O)CC1 | 19.9* | 3.7 | -14.4 | 2.4 | 10.9 | 2.5 | 8.4
O=C(Nc1ccc2c(c1)OCCO2)NC1(C(F)(F)F)Oc2ccccc2O1 | 3.7 | 1.8 | 2.7 | 8.7 | 3.8 | 2.1 | .
CC(=O)CC[C@@H]1CC[C@]2(CCCN(C(=O)C3CCCCC3)C2)O1 | 8.5 | . | . | -1.5 | . | . | .
COC(=O)C12C=C3CC(C4CC4)=C3C(=O)N1Cc1[nH]c3ccccc3c1C2 (centres undefined) | -1.1 | . | . | 10.5 | . | . | .
Cc1ccc(C(=O)N/N=C\c2ccc(Br)o2)o1 | 0.5 | -1.3 | -1.7 | -5.2 | -1.1 | 1.3 | .
CCN(CC)S(=O)(=O)c1ccc(C(=O)/C=C/c2ccc(-c3ccc([N+](=O)[O-])cc3)o2)cc1 | 0.5 | 3.2 | -2.2 | 10.7 | 0.8 | 2.5 | .
